From PubChem BioAssay (NCI) come the findings set out here.

Compounds without any hit were thinned out: in the full panel of roughly 79,000, 15% have a hit. A number with no mark means an inactive call. Active and inactive are the calls of the source. Cut-off read from the data, not from the text of the source: active = growth inhibition above about 70%; inactive = the rest.

A short description of assay [1]: NCI Yeast Anticancer Drug Screen. Data for the rad50 strain (AID 155).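 Note: 0% = growth of vehicle-only cultures of the same strain.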 To be noted: S. cerevisiae rad50 strain growth inhibition; at 50.0 µM; hits give high values. The essentials: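 Genetically altered yeast (DNA repair pathway); compound treatment; growth inhibition vs vehicle ctrl.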
Assay [2] can be described thus: NCI Yeast Anticancer Drug Screen. Data for the mec2-1 strain (AID 157). To be noted: S. cerevisiae mec2-1 strain, at 50.0 µM, hits give high values. The procedure, abridged:
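Each compound was tested on mec2-1 yeast, a strain altered in DNA damage repair or cell cycle control. Growth inhibition is reported relative to vehicle.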

Assay [3] is described as follows: NCI Yeast Anticancer Drug Screen. Data for the sgs1 mgt1 strain (AID 161).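 Note: 0% = growth of cultures given vehicle only.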 To be noted: S. cerevisiae sgs1 mgt1 strain, at 50.0 µM, hits give high values. The procedure, abridged: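 Read-out: growth inhibition vs vehicle controls. Cells: mutant yeast strain deficient in DNA damage repair.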
Assay [4] is described as follows: NCI Yeast Anticancer Drug Screen. Data for the cln2 rad14 strain (AID 165).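 Note: 0% = growth equal to vehicle treated cultures.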 To be noted: S. cerevisiae cln2 rad14 strain, at 50.0 µM, hits give high values. The essentials: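 Test compounds were added to cln2 rad14 yeast cultures; inhibition of growth was then determined by comparison with vehicle treatment.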
Assay [5] can be described thus: NCI Yeast Anticancer Drug Screen. Data for the bub3 strain (AID 167). To be noted: S. cerevisiae bub3 mutant strain, at 50.0 µM, hits give high values. The procedure, abridged:
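Yeast carrying a defined mutation is treated with each compound, and growth is compared with that of vehicle-exposed cells to give inhibition.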

The nature of assay [6]: NCI Yeast Anticancer Drug Screen. Data for the mlh1 rad18 strain (AID 175). To be noted: S. cerevisiae mlh1 rad18 strain growth inhibition; at 50.0 µM; hits give high values. The essentials:
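Inhibition values reflect reduced growth of mutant yeast versus vehicle-treated controls following compound exposure; the mutations affect DNA damage repair.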

Take `CCOC(=O)C(NC(=O)CC(C)C)(NC(C)C)C(F)(F)F` (centres undefined): the growth inhibition in assay [1] is -8.45%; in assay [2], -2.25%; in assay [3], -9.4%; in assay [4], -8.1%; in assay [5], -3.45%; in assay [6] it was -12.9%.
For the compound `CCOc1ccc(NC(=O)CC2SC(=Nc3ccc(C)cc3C)NC2=O)cc1` (centres undefined), the growth inhibition was 12.6% in assay [1]; 24.5% in assay [2]; 33.3% in assay [3]; 44.3% in assay [4]; 39.4% in assay [5]; 28.8% in assay [6].
Turning to `c1ccc(CCN2CCN(CCc3ccccn3)CC2)nc1`, the growth inhibition was 6.25% in assay [1]; 6% in assay [2]; -6.95% in assay [3]; -19.6% in assay [4]; 3.8% in assay [5]; 0.2% in assay [6].
Regarding `COc1ccc(CCN2CN=C(Sc3ccc([N+](=O)[O-])cc3Cl)NC2)cc1OC`, the growth inhibition was 11% in assay [1]; -11.2% in assay [2]; 7.55% in assay [3]; 10% in assay [4]; 21.9% in assay [5]; 11.1% in assay [6].
For the compound `COc1cccc(C2CC(C)=Nc3c(ccc4c3C(=O)c3ccccc3C4=O)N2)c1O` (centres undefined), the growth inhibition in assay [1] is 1.2%; in assay [2] it was 17.9%; in assay [3], 24.6%; in assay [4], 7.8%; in assay [5], 11.8%; in assay [6], 14.8%.
Regarding `CCC(C)CCOC(=O)c1ccc(N=Cc2ccc(C=Nc3ccc(C(=O)OCCC(C)CC)cc3)cc2)cc1` (centres undefined), the growth inhibition was -20.5% in assay [1]; 2.7% in assay [2]; 30% in assay [3]; 11.6% in assay [4]; 43.4% in assay [5]; 29.9% in assay [6].
With `CCc1cc2ccccc2oc1=O`, the growth inhibition in assay [1] is -1.1%; in assay [2], 3.65%; in assay [3] it was 0.1%; in assay [4], -18.1%; in assay [5], 1.55%; in assay [6], -5.85%.
Take `CCCCS(=O)(=O)C1CCCC1=O` (centres undefined): the growth inhibition is -3.5% in assay [1]; 5.5% in assay [2]; -2.55% in assay [3]; -7.1% in assay [4]; 1.45% in assay [5]; 1.9% in assay [6].
Consider `CCC(=O)CCc1ccc(OC)cc1`, for which the growth inhibition in assay [1] is 4.55%; in assay [2], -6.75%; in assay [3] it was -3.85%; in assay [4] it was -20.6%; in assay [5] it was -12.2%; in assay [6], -13.8%.
With `CN(C)C=N[C@@H](C(=O)O)c1ccccc1`, the growth inhibition in assay [1] was -8.85%; in assay [2], -19.1%; in assay [3], -11.4%; in assay [4], 8.8%; in assay [5] it was -4.95%; in assay [6] it was 9.8%.
With `N#C/C(=C\c1c2ccccc2c(Cl)c2ccccc12)C(N)=S`, the growth inhibition in assay [1] is 34.2%; in assay [2], 24.9%; in assay [3], 45.1%; in assay [4], 7.55%; in assay [5], 15.4%; in assay [6], 24.4%.
On to `Nc1ccc(C(=O)N/N=C/c2ccc(Cl)cc2Cl)cc1`, for which the growth inhibition in assay [1] was 27%; in assay [2], -4.05%; in assay [3], 11.9%; in assay [4], 8%; in assay [5] it was 13.1%; in assay [6], -5.75%.
Regarding `Cc1nc2sccc2c(=O)n1C`, the growth inhibition in assay [1] was -4.5%; in assay [2] it was -3.6%; in assay [3], -0.9%; in assay [4], -4.1%; in assay [5], 0.2%; in assay [6] it was -4.35%.
With `Cc1cc(C)c(OC(=O)c2ccc(C(=O)Oc3c(C)cc(C)cc3C)cc2)c(C)c1`, the growth inhibition in assay [1] is 13.8%; in assay [2] it was -1.65%; in assay [3] it was -4.85%; in assay [4], 0.25%; in assay [5], -1.6%; in assay [6] it was 14.9%.
Take `CCCCCC(=O)OCCCc1ccccc1`: the growth inhibition in assay [1] was 28.9%; in assay [2], 2.9%; in assay [3], -0.3%; in assay [4], -12.9%; in assay [5] it was 19.4%; in assay [6] it was -6.8%.
Consider `O=C1c2ccccc2-c2ccc3c4ccc5c6c(ccc(c7ccc1c2c73)c64)C(=O)c1ccccc1-5`, for which the growth inhibition was 53.2% in assay [1]; 23.4% in assay [2]; 36.8% in assay [3]; 30.6% in assay [4]; 15.2% in assay [5]; 37.5% in assay [6].
Turning to `C/C(=C\Cc1cc(O)c(C)cc1O)CC/C=C(\C)Cc1cc(C)co1`, the growth inhibition in assay [1] was -14.9%; in assay [2], -19.7%; in assay [3], -35.5%; in assay [4], 17.9%; in assay [5], -1.3%; in assay [6], -8.75%.
Turning to `COC1=CC(=O)c2ccc3ccccc3c2C1=O`, the growth inhibition in assay [1] was 86.7% (active); in assay [2], 90.4% (active); in assay [3] it was 89.4% (active); in assay [4], 88.8% (active); in assay [5] it was 88.8% (active); in assay [6] it was 86.5% (active).
With `CC1(C)OCC(C2OC3OC(C)(C)OC3C2c2ccccc2)O1` (centres undefined), the growth inhibition in assay [1] is -3.55%; in assay [2], -9%; in assay [3] it was -31.1%; in assay [4], 1.4%; in assay [5], -2.8%; in assay [6] it was 2.2%.
Turning to `CCOC(=O)Cc1csc(NC(NC(=O)OCC)(C(=O)OCC)C(F)(F)F)n1` (centres undefined), the growth inhibition in assay [1] is 2.4%; in assay [2], -0.3%; in assay [3] it was -17.9%; in assay [4] it was -4.2%; in assay [5] it was -12.3%; in assay [6] it was -6.25%.
As to `CC(C)c1ccc(OCC2CCCO2)cc1` (centres undefined), the growth inhibition in assay [1] is 37.4%; in assay [2], 0.95%; in assay [3], 39%; in assay [4], 41.7%; in assay [5] it was 28.9%; in assay [6], 27.4%.
As for `C=CCCNC(=S)S`, the growth inhibition in assay [1] is -1.15%; in assay [2] it was 11.7%; in assay [3] it was 6.1%; in assay [4], -2.9%; in assay [5], 4%; in assay [6] it was -3.4%.
For the compound `CC(=O)CCc1ccc2c(c1)OCCO2`, the growth inhibition in assay [1] was 27.9%; in assay [2], -10.7%; in assay [3] it was -7.55%; in assay [4] it was -83.2%; in assay [5], -3.8%; in assay [6], -20.9%.
As for `CN(C)[C@@H]1C(=O)C(C(=O)NCNC2CC(C)(C)N(O)C(C)(C)C2)=C(O)C2(O)C(=O)C3=C(O)c4c(O)cccc4[C@@](C)(O)C3CC12` (some centres undefined), the growth inhibition was -1.2% in assay [1]; 30.6% in assay [2]; 2.55% in assay [3]; -37% in assay [4]; -22.1% in assay [5]; 24.6% in assay [6].
As to `CCOC(=O)CC(NC(=O)CC(N)C(=O)O)C(=O)OCC` (centres undefined), the growth inhibition in assay [1] was 7.15%; in assay [2], 3%; in assay [3] it was -2.7%; in assay [4], -1.25%; in assay [5], -0.3%; in assay [6], -3.25%.
For `CCC1([N+](=O)[O-])CC2C=CC1C2` (centres undefined), the growth inhibition in assay [1] is 2.2%; in assay [2], -14.3%; in assay [3], -26%; in assay [4], -4.15%; in assay [5], -21.7%; in assay [6], -13.2%.
Turning to `CCNN(CC)C(N)=O`, the growth inhibition in assay [1] is 5.2%; in assay [2] it was -5%; in assay [3], 0.4%; in assay [4], 7.6%; in assay [5], -13.2%; in assay [6], -1.25%.
For `COc1ccc(Nc2nc(N)nc3c2ncn3C2OC(CO)C(O)C2O)cc1` (centres undefined), the growth inhibition is -9.6% in assay [1]; -17.9% in assay [2]; -13.2% in assay [3]; -7% in assay [4]; 2.05% in assay [5]; -11.5% in assay [6].
With `CNCC(OCCc1ccccc1)c1ccc(O)c(O)c1` (centres undefined), the growth inhibition is 5.85% in assay [1]; -1.9% in assay [2]; 36% in assay [3]; -0.95% in assay [4]; -12.6% in assay [5]; 21.4% in assay [6].
Turning to `Cc1ccc(C=C(C(=O)O)C(=O)O)o1`, the growth inhibition is -21.3% in assay [1]; -29.4% in assay [2]; -17.6% in assay [3]; -8.05% in assay [4]; -13.4% in assay [5]; -56.2% in assay [6].
In the case of `C[C@@H]1OC(=O)N2CCCC(=C3SCCCS3)C12` (some centres undefined), the growth inhibition was 0.6% in assay [1]; -0.05% in assay [2]; -2.6% in assay [3]; -25.1% in assay [4]; 2.7% in assay [5]; -12.2% in assay [6].
Consider `ONc1ncnc2[nH]cc(Br)c12`, for which the growth inhibition is 4% in assay [1]; -6.8% in assay [2]; -5.65% in assay [3]; 2.6% in assay [4]; -4.5% in assay [5]; 9.7% in assay [6].
For `CC(C)=CCCC(C)(O)C1CC=C(C)CC1` (centres undefined), the growth inhibition in assay [1] was 0.5%; in assay [2], -18.8%; in assay [3] it was -2.6%; in assay [4], 3.05%; in assay [5], -13.9%; in assay [6], -7.65%.
Take `O=C1C(=Cc2ccco2)C(=O)C2CCCCC12` (centres undefined): the growth inhibition in assay [1] is 6.8%; in assay [2], -9%; in assay [3] it was -10.8%; in assay [4] it was 13%; in assay [5], 2.4%; in assay [6] it was 13.6%.
Take `NC(=O)C12C3C4C1C1C2C3C41C(N)=O` (centres undefined): the growth inhibition in assay [1] is 29.1%; in assay [2], 12.4%; in assay [3], -1.7%; in assay [4] it was 16.5%; in assay [5] it was -5.8%; in assay [6] it was 20.6%.
Turning to `N#CC(c1ccccc1)c1ccccn1` (centres undefined), the growth inhibition in assay [1] was 5.9%; in assay [2] it was 8.35%; in assay [3] it was 8.75%; in assay [4], -9.2%; in assay [5], 5.5%; in assay [6], 2.75%.
Take `c1ccc2cc3c(NC4=NCCO4)cccc3cc2c1`: the growth inhibition in assay [1] is -2.8%; in assay [2] it was 5.9%; in assay [3], -2.7%; in assay [4] it was 22.4%; in assay [5], 33.1%; in assay [6], 16.2%.
As for `O=C(O)c1cccc(C(=O)O)c1S(=O)Cc1ccccc1` (centres undefined), the growth inhibition was 3.45% in assay [1]; -15.1% in assay [2]; 1.2% in assay [3]; -0.15% in assay [4]; -17.1% in assay [5]; 17.9% in assay [6].
Turning to `CC12CC3OC3CC1CCC1C2CCC2(C)C1CCC21OCCO1` (centres undefined), the growth inhibition in assay [1] is 16%; in assay [2], -32.7%; in assay [3], 3.6%; in assay [4], 3.15%; in assay [5], 23.1%; in assay [6] it was 22.6%.
